Data on one sequence can be found in PMC7862700, “An all-to-all approach to the identification of sequence-specific readers for epigenetic DNA modifications on cytosine”.

Common to all, as to test: DAPPL (digital affinity profiling via proximity ligation, sequencing); 10 mM Tris-HCl pH 7.5, 50 mM NaCl, 1 mM DTT, 4% glycerol, room temperature, 30 min; GST-TFs on glutathione beads, 16-mer random dsDNA library, 0.1% formaldehyde crosslink after washing; high values mean tight binding
The target of test [1] is T1, FEV (Homo sapiens, UniProt Q99581 1-238).
T1 sequence: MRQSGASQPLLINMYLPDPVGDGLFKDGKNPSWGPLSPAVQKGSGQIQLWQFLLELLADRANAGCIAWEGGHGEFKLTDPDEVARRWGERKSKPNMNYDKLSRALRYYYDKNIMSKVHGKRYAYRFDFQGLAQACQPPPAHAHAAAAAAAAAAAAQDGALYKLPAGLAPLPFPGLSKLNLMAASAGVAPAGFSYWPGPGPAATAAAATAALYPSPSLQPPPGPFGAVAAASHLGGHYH
The conditions noted are these: protein: recombinant; tags: N-terminal GST; dsDNA, one strand shown. The essentials:
(§1)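 Human transcription factors were made in yeast as GST fusions, captured on glutathione beads and barcoded with DNA. With a tag-only sample included, the pool was incubated with 200 nmole of a random double-stranded 16-mer DNA library in Tris/NaCl/DTT/glycerol buffer at room temperature for 30 min, then crosslinked with 0.1% formaldehyde after washing, ligated by proximity, amplified and sequenced. For binding signal, each hexamer's read frequency for a factor is divided by its frequency for the tag-only sample.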

The target of test [2] is ETV5 (Homo sapiens, UniProt P41161 1-510). The conditions noted are these: protein: recombinant; tags: N-terminal GST; dsDNA, one strand shown. In a few lines: as §1
For test [3], the target named is HSF1 (Homo sapiens, UniProt Q00613 1-529). To be noted: protein: recombinant; tags: N-terminal GST; chain copies: 3; dsDNA, one strand shown. In a few lines:
as §1

In test [4] the target is T2, SPIC (Homo sapiens, UniProt Q8N5J4 1-248).
T2 sequence: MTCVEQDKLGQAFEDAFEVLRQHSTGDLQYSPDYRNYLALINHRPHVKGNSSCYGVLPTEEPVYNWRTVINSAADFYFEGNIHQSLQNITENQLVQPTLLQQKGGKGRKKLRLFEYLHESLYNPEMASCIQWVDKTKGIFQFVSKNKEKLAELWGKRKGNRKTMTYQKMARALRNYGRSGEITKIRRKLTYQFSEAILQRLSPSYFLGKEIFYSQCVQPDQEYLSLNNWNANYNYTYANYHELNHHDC
The conditions noted are these: protein: recombinant; tags: N-terminal GST; dsDNA, one strand shown. The essentials:
as §1

Test [5] deals with ELF4 (Homo sapiens, UniProt Q99607 1-663). The conditions noted are these: protein: recombinant; tags: N-terminal GST; dsDNA, one strand shown. In a few lines:
as §1

Test [6] deals with T3, ELK4 (Homo sapiens, UniProt P28324-2 1-405).
T3 sequence: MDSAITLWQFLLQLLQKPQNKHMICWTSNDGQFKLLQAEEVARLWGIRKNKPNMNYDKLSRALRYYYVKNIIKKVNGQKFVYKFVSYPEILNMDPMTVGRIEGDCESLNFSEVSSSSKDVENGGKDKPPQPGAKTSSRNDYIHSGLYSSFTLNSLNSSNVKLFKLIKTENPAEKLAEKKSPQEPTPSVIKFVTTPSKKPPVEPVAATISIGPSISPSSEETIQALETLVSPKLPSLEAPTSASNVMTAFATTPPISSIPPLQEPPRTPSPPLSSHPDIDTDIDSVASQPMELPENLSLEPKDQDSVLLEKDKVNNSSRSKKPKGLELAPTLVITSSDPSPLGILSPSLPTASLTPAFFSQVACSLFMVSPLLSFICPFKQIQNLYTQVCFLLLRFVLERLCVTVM
To be noted: protein: recombinant; tags: N-terminal GST; dsDNA, one strand shown. In a few lines: as §1

The target in test [7] is T4, ETV2 (Homo sapiens, UniProt O00321 1-342).
T4 sequence: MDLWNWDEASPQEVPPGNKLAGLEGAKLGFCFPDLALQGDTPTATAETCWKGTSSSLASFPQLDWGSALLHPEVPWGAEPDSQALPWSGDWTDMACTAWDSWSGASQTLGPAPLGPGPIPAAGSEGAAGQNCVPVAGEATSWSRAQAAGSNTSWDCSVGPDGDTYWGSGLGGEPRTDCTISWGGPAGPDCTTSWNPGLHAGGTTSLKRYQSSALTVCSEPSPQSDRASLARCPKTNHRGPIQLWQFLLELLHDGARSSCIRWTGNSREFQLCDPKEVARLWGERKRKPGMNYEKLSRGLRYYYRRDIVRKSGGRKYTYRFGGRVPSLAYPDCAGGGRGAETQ
The conditions noted are these: protein: recombinant; tags: N-terminal GST; dsDNA, one strand shown. In a few lines: as §1

Test [8] deals with T5, ELF3 (Homo sapiens, UniProt P78545 1-371).
T5 sequence: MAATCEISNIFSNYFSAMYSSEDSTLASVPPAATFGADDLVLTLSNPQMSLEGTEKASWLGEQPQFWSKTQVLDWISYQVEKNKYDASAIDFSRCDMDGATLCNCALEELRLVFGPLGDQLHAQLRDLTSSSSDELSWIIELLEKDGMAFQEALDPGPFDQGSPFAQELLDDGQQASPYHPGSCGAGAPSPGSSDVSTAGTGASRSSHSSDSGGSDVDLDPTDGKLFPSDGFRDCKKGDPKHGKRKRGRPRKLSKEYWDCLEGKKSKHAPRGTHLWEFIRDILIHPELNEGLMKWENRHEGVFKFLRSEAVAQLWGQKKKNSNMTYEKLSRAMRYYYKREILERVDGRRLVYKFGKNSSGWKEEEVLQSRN
The conditions noted are these: protein: recombinant; tags: N-terminal GST; dsDNA, one strand shown. In a few lines: as §1

Test [9] has as its target CRX (Homo sapiens, UniProt O43186 1-299). To be noted: protein: recombinant; tags: N-terminal GST; dsDNA, one strand shown. The essentials:
as §1

In test [10] the target is ETV1 (Homo sapiens, UniProt P50549 1-477). To be noted: protein: recombinant; tags: N-terminal GST; dsDNA, one strand shown. The essentials: as §1
For test [11], the target named is T6, ERF (Homo sapiens, UniProt P50548 1-548).
T6 sequence: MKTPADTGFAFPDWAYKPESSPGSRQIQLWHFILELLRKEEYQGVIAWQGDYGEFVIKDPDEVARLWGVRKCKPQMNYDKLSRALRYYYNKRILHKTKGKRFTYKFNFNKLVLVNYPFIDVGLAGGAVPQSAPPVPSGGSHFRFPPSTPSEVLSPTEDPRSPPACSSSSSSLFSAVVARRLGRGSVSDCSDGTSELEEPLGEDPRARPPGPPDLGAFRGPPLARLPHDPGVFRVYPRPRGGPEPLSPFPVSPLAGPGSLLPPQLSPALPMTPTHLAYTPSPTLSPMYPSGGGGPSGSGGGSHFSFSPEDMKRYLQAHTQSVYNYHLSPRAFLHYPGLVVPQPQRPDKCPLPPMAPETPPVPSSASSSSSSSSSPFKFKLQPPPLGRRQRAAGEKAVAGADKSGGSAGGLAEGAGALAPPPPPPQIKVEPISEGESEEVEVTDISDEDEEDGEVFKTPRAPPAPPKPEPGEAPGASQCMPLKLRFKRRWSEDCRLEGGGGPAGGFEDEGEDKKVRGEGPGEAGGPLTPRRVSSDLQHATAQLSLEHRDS
The conditions noted are these: protein: recombinant; tags: N-terminal GST; dsDNA, one strand shown. In a few lines:
as §1

The target of test [12] is T7, ETV3L (Homo sapiens, UniProt Q6ZN32 1-361).
T7 sequence: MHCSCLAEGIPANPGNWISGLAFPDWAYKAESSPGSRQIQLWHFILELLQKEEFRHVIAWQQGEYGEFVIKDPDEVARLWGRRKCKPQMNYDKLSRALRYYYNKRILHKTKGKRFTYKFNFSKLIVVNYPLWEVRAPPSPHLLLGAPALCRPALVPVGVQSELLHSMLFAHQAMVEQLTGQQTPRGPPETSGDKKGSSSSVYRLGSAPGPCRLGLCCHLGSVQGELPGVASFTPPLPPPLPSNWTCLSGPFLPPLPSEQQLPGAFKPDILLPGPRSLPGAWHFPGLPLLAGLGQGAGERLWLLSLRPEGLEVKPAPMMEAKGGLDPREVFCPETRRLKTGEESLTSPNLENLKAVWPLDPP
To be noted: protein: recombinant; tags: N-terminal GST; dsDNA, one strand shown. In a few lines: as §1

Test [13] deals with T8, ETS2 (Homo sapiens, UniProt P15036 1-469).
T8 sequence: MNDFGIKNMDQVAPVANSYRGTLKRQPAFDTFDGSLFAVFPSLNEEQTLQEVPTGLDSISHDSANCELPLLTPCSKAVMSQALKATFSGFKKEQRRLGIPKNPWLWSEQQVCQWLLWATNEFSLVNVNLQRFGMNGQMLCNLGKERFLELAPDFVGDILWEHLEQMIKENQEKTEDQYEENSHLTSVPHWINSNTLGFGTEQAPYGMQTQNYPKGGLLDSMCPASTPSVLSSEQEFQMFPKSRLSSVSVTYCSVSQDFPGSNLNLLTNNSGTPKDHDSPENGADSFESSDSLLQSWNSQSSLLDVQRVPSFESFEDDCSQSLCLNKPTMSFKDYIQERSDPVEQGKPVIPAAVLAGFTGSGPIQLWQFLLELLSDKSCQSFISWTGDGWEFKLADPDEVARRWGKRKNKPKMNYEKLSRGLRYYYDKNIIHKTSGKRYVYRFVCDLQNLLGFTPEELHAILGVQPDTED
To be noted: protein: recombinant; tags: N-terminal GST; dsDNA, one strand shown. The essentials: as §1

Test [14] deals with T9, SPDEF (Homo sapiens, UniProt O95238 1-335).
T9 sequence: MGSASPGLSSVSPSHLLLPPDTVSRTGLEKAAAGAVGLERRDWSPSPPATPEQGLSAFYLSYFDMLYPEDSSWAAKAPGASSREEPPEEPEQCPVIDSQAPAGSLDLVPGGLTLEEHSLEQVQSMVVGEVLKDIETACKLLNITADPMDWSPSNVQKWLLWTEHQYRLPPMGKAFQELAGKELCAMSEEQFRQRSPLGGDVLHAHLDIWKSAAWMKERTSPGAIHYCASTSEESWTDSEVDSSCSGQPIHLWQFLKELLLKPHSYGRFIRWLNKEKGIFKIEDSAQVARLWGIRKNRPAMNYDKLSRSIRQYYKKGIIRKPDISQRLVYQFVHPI
The conditions noted are these: protein: recombinant; tags: N-terminal GST; dsDNA, one strand shown. The essentials: as §1

Test [15] has as its target T10, ETV7 (Homo sapiens, UniProt Q9Y603 1-341).
T10 sequence: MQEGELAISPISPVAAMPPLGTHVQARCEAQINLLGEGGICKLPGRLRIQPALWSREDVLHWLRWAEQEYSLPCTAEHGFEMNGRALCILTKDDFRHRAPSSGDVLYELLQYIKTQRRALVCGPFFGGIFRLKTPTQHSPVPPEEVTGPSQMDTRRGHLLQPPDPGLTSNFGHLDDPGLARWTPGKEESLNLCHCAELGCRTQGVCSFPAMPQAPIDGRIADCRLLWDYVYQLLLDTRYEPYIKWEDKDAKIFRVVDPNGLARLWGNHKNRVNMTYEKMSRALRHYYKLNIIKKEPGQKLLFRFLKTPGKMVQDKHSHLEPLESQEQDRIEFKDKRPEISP
To be noted: protein: recombinant; tags: N-terminal GST; dsDNA, one strand shown. The essentials:
as §1

For test [16], the target named is T11, ELF5 (Homo sapiens, UniProt Q9UKW6-2 1-255).
T11 sequence: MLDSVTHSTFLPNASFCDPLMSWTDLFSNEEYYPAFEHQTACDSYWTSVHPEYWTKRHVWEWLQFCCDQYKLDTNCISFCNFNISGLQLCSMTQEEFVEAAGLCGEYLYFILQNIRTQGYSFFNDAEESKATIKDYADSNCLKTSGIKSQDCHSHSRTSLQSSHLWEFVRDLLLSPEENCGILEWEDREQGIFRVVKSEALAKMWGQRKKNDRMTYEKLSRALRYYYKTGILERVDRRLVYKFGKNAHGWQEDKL
The conditions noted are these: protein: recombinant; tags: N-terminal GST; dsDNA, one strand shown. In a few lines:
as §1

Test [17] addresses T12, ETV3 (Homo sapiens, UniProt P41162-2 1-143).
T12 sequence: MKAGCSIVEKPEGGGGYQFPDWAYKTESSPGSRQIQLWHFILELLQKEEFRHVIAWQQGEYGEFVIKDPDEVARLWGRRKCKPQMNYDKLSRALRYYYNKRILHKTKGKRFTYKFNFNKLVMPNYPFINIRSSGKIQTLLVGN
To be noted: protein: recombinant; tags: N-terminal GST; dsDNA, one strand shown. The essentials: as §1

The target of test [18] is ETV6 (Homo sapiens, UniProt P41212 1-452). To be noted: protein: recombinant; tags: N-terminal GST; dsDNA, one strand shown. In a few lines:
as §1

Chain of HSF1 (Q00613 whole entry): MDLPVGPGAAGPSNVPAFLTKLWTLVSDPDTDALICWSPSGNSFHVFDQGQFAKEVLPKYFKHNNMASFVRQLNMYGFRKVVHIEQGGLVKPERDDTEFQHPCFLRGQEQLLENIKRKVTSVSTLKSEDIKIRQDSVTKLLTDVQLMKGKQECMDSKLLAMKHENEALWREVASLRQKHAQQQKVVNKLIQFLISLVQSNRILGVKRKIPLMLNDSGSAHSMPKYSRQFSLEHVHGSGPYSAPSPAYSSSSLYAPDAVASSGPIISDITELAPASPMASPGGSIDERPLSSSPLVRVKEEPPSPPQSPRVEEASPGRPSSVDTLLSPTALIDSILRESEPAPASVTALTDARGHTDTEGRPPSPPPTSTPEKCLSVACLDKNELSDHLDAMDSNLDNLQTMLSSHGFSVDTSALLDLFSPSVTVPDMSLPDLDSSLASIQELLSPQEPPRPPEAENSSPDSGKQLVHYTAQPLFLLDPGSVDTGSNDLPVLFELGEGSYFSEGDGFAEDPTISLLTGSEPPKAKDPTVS
Chain of ETV6 (P41212 whole entry): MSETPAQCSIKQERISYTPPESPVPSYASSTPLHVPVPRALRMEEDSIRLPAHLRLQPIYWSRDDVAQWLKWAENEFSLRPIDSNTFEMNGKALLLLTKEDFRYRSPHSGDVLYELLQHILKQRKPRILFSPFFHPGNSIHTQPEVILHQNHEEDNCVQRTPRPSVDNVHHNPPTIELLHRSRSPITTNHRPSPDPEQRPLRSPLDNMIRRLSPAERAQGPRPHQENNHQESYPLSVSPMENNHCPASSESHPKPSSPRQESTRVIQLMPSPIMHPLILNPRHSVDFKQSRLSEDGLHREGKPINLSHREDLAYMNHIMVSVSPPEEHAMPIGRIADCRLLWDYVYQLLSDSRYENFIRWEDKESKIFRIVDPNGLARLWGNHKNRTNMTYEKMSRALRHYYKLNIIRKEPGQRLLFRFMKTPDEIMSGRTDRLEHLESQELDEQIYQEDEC
Chain of CRX (O43186 whole entry): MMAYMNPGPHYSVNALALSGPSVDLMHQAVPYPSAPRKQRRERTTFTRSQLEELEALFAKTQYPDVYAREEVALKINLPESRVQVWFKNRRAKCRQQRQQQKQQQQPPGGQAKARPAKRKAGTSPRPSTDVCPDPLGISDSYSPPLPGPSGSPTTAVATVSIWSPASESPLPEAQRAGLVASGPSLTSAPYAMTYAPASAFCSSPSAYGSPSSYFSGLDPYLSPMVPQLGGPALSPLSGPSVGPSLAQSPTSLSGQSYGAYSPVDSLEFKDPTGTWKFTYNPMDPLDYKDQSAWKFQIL
Chain of ETV1 (P50549 whole entry): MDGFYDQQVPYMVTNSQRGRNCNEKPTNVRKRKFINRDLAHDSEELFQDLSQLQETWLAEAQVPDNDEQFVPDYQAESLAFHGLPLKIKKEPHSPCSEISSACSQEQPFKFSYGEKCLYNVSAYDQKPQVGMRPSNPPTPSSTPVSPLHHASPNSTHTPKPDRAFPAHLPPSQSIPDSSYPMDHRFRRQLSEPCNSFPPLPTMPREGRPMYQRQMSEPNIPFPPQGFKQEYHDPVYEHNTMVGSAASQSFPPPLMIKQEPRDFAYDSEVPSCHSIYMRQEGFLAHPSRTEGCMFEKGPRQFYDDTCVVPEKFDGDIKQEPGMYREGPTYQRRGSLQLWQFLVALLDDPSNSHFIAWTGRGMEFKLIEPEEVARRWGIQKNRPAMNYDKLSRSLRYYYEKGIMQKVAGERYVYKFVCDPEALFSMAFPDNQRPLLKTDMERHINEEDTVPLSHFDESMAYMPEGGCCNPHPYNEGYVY
Chain of ETV5 (P41161 whole entry): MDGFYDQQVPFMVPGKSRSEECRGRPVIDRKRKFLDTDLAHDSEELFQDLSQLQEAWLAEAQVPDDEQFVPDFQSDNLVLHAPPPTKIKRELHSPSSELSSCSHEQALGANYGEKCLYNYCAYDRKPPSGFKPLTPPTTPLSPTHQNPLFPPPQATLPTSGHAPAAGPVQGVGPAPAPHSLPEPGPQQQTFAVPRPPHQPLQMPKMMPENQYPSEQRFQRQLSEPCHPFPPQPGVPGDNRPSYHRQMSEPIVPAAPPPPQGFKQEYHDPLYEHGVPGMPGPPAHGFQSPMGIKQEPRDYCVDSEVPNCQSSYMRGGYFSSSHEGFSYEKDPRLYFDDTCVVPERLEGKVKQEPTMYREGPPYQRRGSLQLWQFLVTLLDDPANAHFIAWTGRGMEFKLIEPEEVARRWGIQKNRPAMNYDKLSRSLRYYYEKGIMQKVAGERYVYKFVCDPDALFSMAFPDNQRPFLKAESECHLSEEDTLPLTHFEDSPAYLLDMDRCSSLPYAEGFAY
Chain of ELF4 (Q99607 whole entry): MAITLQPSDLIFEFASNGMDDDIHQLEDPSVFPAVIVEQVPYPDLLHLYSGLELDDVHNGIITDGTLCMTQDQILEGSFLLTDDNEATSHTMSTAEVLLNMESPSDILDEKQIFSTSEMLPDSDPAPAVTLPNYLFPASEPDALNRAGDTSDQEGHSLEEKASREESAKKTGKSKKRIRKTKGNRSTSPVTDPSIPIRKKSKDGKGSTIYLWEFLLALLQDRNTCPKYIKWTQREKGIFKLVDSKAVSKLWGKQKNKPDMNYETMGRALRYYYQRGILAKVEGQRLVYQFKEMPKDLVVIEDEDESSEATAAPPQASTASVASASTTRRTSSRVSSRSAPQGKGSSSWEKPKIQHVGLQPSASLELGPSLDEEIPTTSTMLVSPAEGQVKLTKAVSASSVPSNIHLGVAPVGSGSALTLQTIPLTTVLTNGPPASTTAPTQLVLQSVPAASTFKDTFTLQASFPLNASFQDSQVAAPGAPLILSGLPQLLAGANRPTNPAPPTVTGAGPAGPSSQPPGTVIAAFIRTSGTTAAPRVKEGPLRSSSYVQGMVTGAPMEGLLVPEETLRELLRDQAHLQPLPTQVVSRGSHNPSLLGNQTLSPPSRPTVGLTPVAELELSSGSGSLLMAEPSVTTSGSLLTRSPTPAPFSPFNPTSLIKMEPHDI

Take GTCTCC: the binding signal was 1.53 fold enrichment (6-mer frequency, TF over GST control) in test [1]; 1.46 fold enrichment (6-mer frequency, TF over GST control) in test [2]; 1.15 fold enrichment (6-mer frequency, TF over GST control) in test [3]; 1.32 fold enrichment (6-mer frequency, TF over GST control) in [4]; 1.43 fold enrichment (6-mer frequency, TF over GST control) in test [5]; 1.46 fold enrichment (6-mer frequency, TF over GST control) in test [6]. Besides, the binding signal in test [7] is 1.38 fold enrichment (6-mer frequency, TF over GST control); in [8], 1.46 fold enrichment (6-mer frequency, TF over GST control); in test [9] it was 1.04 fold enrichment (6-mer frequency, TF over GST control); in [10] it was 1.37 fold enrichment (6-mer frequency, TF over GST control); in test [11] it was 1.45 fold enrichment (6-mer frequency, TF over GST control); in test [12], 1.67 fold enrichment (6-mer frequency, TF over GST control). For the same sequence, the binding signal in test [13] is 1.52 fold enrichment (6-mer frequency, TF over GST control); in test [14], 1.47 fold enrichment (6-mer frequency, TF over GST control); in [15] it was 1.32 fold enrichment (6-mer frequency, TF over GST control); in test [16], 1.4 fold enrichment (6-mer frequency, TF over GST control); in [17], 1.52 fold enrichment (6-mer frequency, TF over GST control); in test [18], 1.51 fold enrichment (6-mer frequency, TF over GST control).
